# ± gives the standard deviation.
# Test system: MILI (PIWIL2) piRISC loaded with piRNA #1 (26 nt)
# Assay: pre-steady-state target cleavage rate (min^-1); guide: piRNA #1 5'p-UGAGGUAGUAGGUUGUAUAGUAUCCA; MIWI and MILI are mouse PIWI proteins and EfPiwi is from a freshwater sponge; tags in brackets are library labels; higher = faster piRNA-guided slicing of the target
# Conditions: auxiliary factor: 500 nM mouse GTSF1
# Outline: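 Cleave-'n-Seq: a transcribed, DNA-blocked target RNA library (0.1 nM) was mixed with 1 nM active affinity-purified piRISC carrying one synthetic guide, with or without 500 nM GTSF1 partner protein, in HEPES–potassium acetate buffer at 33 °C for 0–8 or 0–960 min. Uncleaved targets were sequenced and normalised to depth and to weakly complementary targets. Three trials were pooled, and k3 was capped at 0.0001 min^-1. The pre-steady-state cleavage rate came from a burst-and-steady-state fit.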
row,Sequence,pre-steady-state target cleavage rate
1,GGAGACCUAUGUAUCCAACCUACUACCUCA,0.0333 ± 0.005
2,GGAGACCUAUGUAUACAACCUAUCUACCUCA,0.0415 ± 0.01
3,GGAGACCUAAGUAUACAACCUACUACGUCA,0.0129 ± 0.0032
4,GGAGUGGAUACAAUAGAACCUACUACCUCA,0.163 ± 0.009
5,GGAGACCUUACUAUACAACCUACUUCCUGA,0.0269 ± 0.0086
6,GGAGACCUAUGAUAAGAACCUACUUCCUCA,< 0.0001
7,GGAGACCAUACUAUACUACCUACUAGCUCA,0.0939 ± 0.017
8,GGAGACCUUACUAUACAAGGUACUACCUCA,0.0785 ± 0.0094
9,GGAGACCUAUGAUAUGAACCUGCUACCUCA,< 0.0001
10,GGAGACCUAUGAUAUCAACCUACACCUCA,< 0.0001
11,GGAGACCUAUGAAUACAACCUACCACCUCA,0.00506 ± 0.0036
12,GGAGACCUAACUAUACAUCCUACUACCACA,0.251 ± 0.046
13,GGAGACGAUACUAUACAUCCUUCUACCUCA,0.0277 ± 0.0037
14,GGAGUGGAAACUAAACAACCUACUACCUCA,0.201 ± 0.02
15,GGAGACCUUACUAUACAACCUAGCUACCUCA,0.0317 ± 0.0069
16,GGAGACCUUCCUAUACAACCUACUACCUCA,0.113 ± 0.027
17,GGAGACCUUACUAUACAACGUACUAGCUCA,0.0137 ± 0.0043
18,GGAGACCUUAGUAUACAACCUACUACCACA,0.101 ± 0.013
19,GGAGACCUAACUAUAGAACCUACUACGUCA,0.0322 ± 0.01
20,GGAGACCUAUCUAUACAACCUACAAGCUCA,0.0435 ± 0.012

row,Sequence,pre-steady-state target cleavage rate
1,GGAGACCAUACUUUACAACCUACUACGUCA,0.0972 ± 0.016
2,GGAGACCAUACAAUACAACCUACUAGCUCA,0.181 ± 0.029
3,GGAGACCUAUGUAUACAACCUACAACCUGA,0.0031 ± 0.0024
4,GGAGACCUAUCUAUACAACCUACUACCACA,0.136 ± 0.019
5,GGAGACCUUACUAUACUACCUACUUCCUCA,0.119 ± 0.019
6,GGAGACCUAACAAUACAACCUACUACCUGA,0.0637 ± 0.022
7,GGAGACCAUACUAUACAACGAUGAUGGAGA [g12:g23:cont:t1A],< 0.0001
8,GGAGACCUAUGAAUACAACCUCACUACCUCA,0.00378 ± 0.0031
9,GGAGACCUAUGAAUACUUCCUACUACCUCA,0.00297 ± 0.0022
10,GGAGACCUAUGUACUACAACCUACUACCUCA,0.00901 ± 0.0026
11,GGAGACCAUACUAAACAACGUACUACCUCA,0.0192 ± 0.003
12,GGAGACCUAUGAAACAACCUACUACCUCA,0.00673 ± 0.0031
13,GGAGACCUAUGAUAUGUUCCUACACCUCA,< 0.0001
14,GGAGACCUAUCUUAACAACCUACUACCUCA,0.0183 ± 0.0045
15,GGAGACCAUUCUAUACAACCAACUACCUCA,0.0079 ± 0.0026
16,GGAGACCAUACUAAAGAACCUACUACCUCA,0.11 ± 0.012
17,GGAGACCUAUCUAUUCAACCUACUACGUCA,0.0451 ± 0.0089
18,GGAGACCUAUCUAUUCAACCUAGUACCUCA,0.00955 ± 0.0033
19,GGAGACCUAUGAUAUGAACCUACUACGCUCA,< 0.0001
20,GGAGACCUUACUAUACAUCCUUCUACCUCA,0.0405 ± 0.0086
